# According to PubChem BioAssay (NCI):
# Compounds without any hit were thinned out: in the full panel of roughly 83,000, 20% have a hit.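 Activity criterion: percent growth below 10, measured after cells in 96-well plates were exposed to a single compound concentration for 48 hours.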 A number with no mark means an inactive call. Activity calls are given as the source filed them.
# Columns and labels:
# Experiment in all cases: NCI-60 one-dose screen, 48 h (100 = growth as untreated, 0 = no growth, -100 = all killed)
# Details in all cases: 10 µM unless noted
# SR leukemia = system: SR leukemia
# OVCAR-8 ovarian = system: OVCAR-8 ovarian
# OVCAR-5 ovarian = system: OVCAR-5 ovarian
# OVCAR-4 ovarian = system: OVCAR-4 ovarian
# SK-OV-3 ovarian = system: SK-OV-3 ovarian
# IGROV1 ovarian = system: IGROV1 ovarian
# OVCAR-3 ovarian = system: OVCAR-3 ovarian
# HS 578T breast = system: HS 578T breast
# NCI/ADR-RES ovarian = system: NCI/ADR-RES ovarian
# T-47D breast = system: T-47D breast
# BT-549 breast = system: BT-549 breast
# MDA-MB-435 melanoma = system: MDA-MB-435 melanoma
# SW-620 colon = system: SW-620 colon
# MCF7 breast = system: MCF7 breast
# HCT-116 colon = system: HCT-116 colon
# HCC-2998 colon = system: HCC-2998 colon
# KM12 colon = system: KM12 colon
Structure (SMILES),growth (SR leukemia),growth (OVCAR-8 ovarian) [%],growth (OVCAR-5 ovarian) [%],growth (OVCAR-4 ovarian),growth (SK-OV-3 ovarian) [%],growth (IGROV1 ovarian),growth (OVCAR-3 ovarian),growth (HS 578T breast),growth (NCI/ADR-RES ovarian),growth (T-47D breast),growth (BT-549 breast) [%],growth (MDA-MB-435 melanoma),growth (SW-620 colon),growth (MCF7 breast),growth (HCT-116 colon),growth (HCC-2998 colon),growth (KM12 colon)
Cc1c(C(=O)/C=C/Nc2c(Cl)cc(S(N)(=O)=O)cc2Cl)sc2nc3ccccc3n12,110%,101,106,116%,111,111%,107%,105%,110%,97.8%,102,103%,101%,102%,105%,124%,101%
O=C1c2cccc3cccc(c23)C(=O)N1N1C(=O)c2cccc3c(NC4CCCCC4)ccc(c23)C1=O,90.2%,96.2,90.6,96.8%,92.1,102%,105%,103%,95.4%,88.4%,97.8,102%,98.7%,88.8%,98.9%,108%,99.5%
O=C(N/N=C/[C@H](O)[C@@H](O)[C@@H](O)[C@H](O)CO)c1ccc(NC(=O)c2cccnc2)cc1,103%,105,106,102%,108,110%,120%,108%,106%,100%,106,106%,108%,94.8%,108%,117%,106%
COc1cc(C2CC(c3ccc(N(C)C)cc3)=NN2C(C)=O)cc(OC)c1OC (stereo not drawn),-17.2% (active),38.9,54.5,51.5%,24.9,30.4%,-38.2% (active),0.792% (active),-24.4% (active),31.7%,45.1,-65.6% (active),10.7%,11.5%,20.6%,24.9%,10.8%
Cn1cc(-c2cc3ncnc(Nc4ccc(CC(=O)Nc5cc(C(C)(C)C)nn5C)cc4)c3s2)cn1,8.15% (active),35.9,102,28.1%,29.3,28.9%,61.4%,32.3%,101%,12.1%,45.7,58.4%,63%,54.8%,39.2%,80.8%,16.7%
O=C1c2cccc3cccc(c23)C(=O)N1Nc1nc(NC2CCCCC2)nc(N2CCOCC2)n1,91%,99,95.6,106%,95.7,90.3%,103%,99.4%,99.8%,88.4%,110,103%,98.1%,89.3%,93.6%,111%,98.9%
CC([C@H]1CCC2C3CCC4C[C@@H](NC=O)CC[C@]4(C)C3CC[C@@]21C)N(C)C (stereo partly drawn),-38.7% (active),41.1,67.8,-18.6% (active),42.5,25.6%,-34.3% (active),-2.92% (active),27.1%,-40.6% (active),30.7,-46.1% (active),-71.5% (active),-23.1% (active),-66.2% (active),-67.2% (active),-21.1% (active)
CS(=O)(=O)N(c1cc(-c2ccc3ncnc(Nc4ccc(F)c(Cl)c4)c3c2)cnc1Cl)S(C)(=O)=O,47.5%,66.1,30.6,65.7%,14.6,-22.3% (active),36.1%,-1.88% (active),69%,-11% (active),22,43.8%,46.3%,12%,45.1%,45.1%,67.1%
O=C1c2cccc3cccc(c23)C(=O)N1Nc1nc(N2CCOCC2)nc(N2CCN(c3ccccc3)CC2)n1,23.7%,71.6,83.8,79.9%,54.8,32.9%,11.2%,42.9%,37.8%,37.3%,37.8,-12.6% (active),32.6%,17.9%,31.2%,77.6%,48.5%
